The nature of experiment [1]: qHTS assay for small molecule agonists of the antioxidant response element (ARE) signaling pathway (AID 651741; active = well fitted activation curve with a large enough effect in the signal ratio; the % refers to the signal ratio; also: potency is read from the fitted curve at half-maximal effect; as to activation: % of control where 0% means no effect). In short, it runs like this: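 HepG2 ARE-bla reporter cells, 2,000/well; 5 h settle at 37 C/5% CO2; compound pin transfer (23 nL, DMSO); 16 h at 37 C; LiveBLAzer B/G FRET substrate, 2 h RT; fluorescence intensity read.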
A short description of experiment [2]: qHTS assay for small molecule activators of the p53 signaling pathway (AID 651743; active = well fitted activation curve with a large enough effect in the signal ratio, not every such curve was filed as active; the % refers to the signal ratio; also: series mostly up to about 92 µM; % of control where 0% means no effect). Particulars: HCT-116 p53RE-bla, beta-lactamase FRET ratio, 16 h; activation: active compounds read high. In short, it runs like this:
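Reporter: beta-lactamase driven by p53 response elements, stably integrated in HCT-116 cells. Cells seeded at 4,000/well, 5 h preincubation, compound (DMSO) 16 h at 37 C; B/G FRET substrate 2 h RT; fluorescence intensity read.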
(In general: qHTS replaces the single test concentration by a dilution series.)

The nature of experiment [3]: qHTS assay for small molecule activators of the nuclear factor-kappa B (NF-kB) signaling pathway (AID 651749; active = well fitted activation curve with a large enough effect in the signal ratio; the % refers to the signal ratio; also: series mostly up to about 77 µM; % of control where 0% means no effect). Particulars: NF-kB-bla ME-180 cells, beta-lactamase FRET ratio, 16 h; active compounds read high. Summed up: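 NF-kB-bla ME-180 cells, 2,000/well; 23 nL compound or DMSO pinned; 16 hr, 37C/5% CO2; beta-lactamase FRET read-out.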
A short description of experiment [4]: qHTS assay for environmental chemicals that activate the Aryl hydrocarbon Receptor (AhR) signaling pathway (AID 651777). Also: nearly all actives have a fitted effect of over 15% in size. Also: potency is read from the fitted curve at half-maximal effect. As to activation: % of control where 0% means no effect. Particulars: 1A2-DRE human hepatoma cells, luciferase, 24 h; activation: active compounds read high. Summed up: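 Human hepatoma 1A2-DRE cells, stably carrying a dioxin response element and CYP1A2 promoter driving luciferase, were exposed to compounds for 24 hr at 37 C and 5% CO2. Luciferase signal was then read after 30 min One-Glo at room temperature.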

The target of experiment [5] is Peroxisome proliferator-activated receptor alpha (Homo sapiens) (UniProt Q07869). The experiment can be described thus: qHTS assay for small molecule agonists of the peroxisome proliferator-activated receptor alpha (PPARalpha) signaling pathway (AID 651778). Also: % of control where 0% means no effect. Particulars: PathHunter PPARalpha complementation, chemiluminescence, 6 h; max response: active compounds read high. Summed up:
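Enzyme-fragment complementation assay in which ligand-bound PPARalpha translocates and forms an active enzyme that generates chemiluminescence. Cells were plated overnight, exposed to compound for 6 hr at 37 C, and then given detection reagent for 60 min at room temperature.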

Experiment [6] has as its target Arylsulfatase A (Homo sapiens) (UniProt P15289). The experiment can be described thus: qHTS screen for enhancers of Arylsulfatase A (ASA1): LOPAC Validation Assay (AID 720538). Summed up:
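Cell-based enhancement test: residual ASA activity in SV40-transformed I179S patient fibroblasts is measured by pNCS turnover (0.5mM final, 14h, room temperature) following 48h compound incubation; higher fluorescence indicates activation.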

The nature of experiment [7]: qHTS for compounds that reverse cellular toxicity of Amyloid beta (A-beta) peptide in yeast: LOPAC Validation Assay (AID 720559).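 Also: plate controls were DMSO for no effect and equimolar ferric chloride plus clioquinol rescue for full effect.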 In short, it runs like this:
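Here, A-beta-toxic yeast grow with test compounds at 30 C for 48 hr before optical density at 600 nm is recorded; data are normalized against DMSO and the FeCl3-clioquinol control.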

The nature of experiment [8]: qHTS for Activators of Parkin Expression: LOPAC Validation Assay (NLuc Reporter) (AID 720572). Summed up: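 NLuc signal, read 10 min after reagent and following a prior FLuc read, is normalized to DMSO (0) and positive controls (100%). Cells: neuronal Parkin-promoter coincidence reporter line; compounds tested 7-point, 24 h, 37 C, 5% CO2.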
A short description of experiment [9]: qHTS for Activators of Parkin Expression: LOPAC Validation Assay (FLuc Reporter) (AID 720573; also: potency is read from the fitted curve at half-maximal effect). In short, it runs like this:
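Readout is FLuc luminescence from neuronal reporter cells (Parkin promoter, FLuc plus NLuc) after 24 h compound exposure in dose response. Values normalized to neutral DMSO and positive-control compounds.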

The nature of experiment [10]: qHTS assay for small molecule agonists of the antioxidant response element (ARE) signaling pathway measured by Nrf2-dependant transcriptional activity (AID 720636; active = well fitted curve in the direction sought with a large enough effect in the repeat runs; an effect the other way counts as inactive or inconclusive; also: % of control where 0% means no effect). Summed up: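 ARE-luc HepG2 cells carrying an Nrf2-responsive luciferase reporter were plated in medium with 1% dialyzed FBS, left 6 hr at 37 C to attach, then exposed to compound for 16 hr. Luciferase luminescence was read after ONE-Glo addition.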

Experiment [11] in a line: qHTS assay for small molecule agonists of the antioxidant response element (ARE) signaling pathway measured by Nrf2-dependant transcriptional activity - cell viability counter screen (AID 720653; active = well fitted curve in the direction sought with a large enough effect in the repeat runs; an effect the other way counts as inactive or inconclusive; also: % is scaled to controls: 0 for no effect and ±100 for the full control effect). Particulars: ARE-bla HepG2 viability, CellTiter-Glo ATP luminescence, 16 h; max response: active compounds read low. Summed up:
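ARE-bla HepG2 cells treated with compounds for 16 h at 37C; this counter screen measures viability as intracellular ATP by CellTiter-Glo luminescence after 30 min at room temperature.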

Experiment [12] can be described thus: qHTS assay for small molecule disruptors of the mitochondrial membrane potential - 1 hr assay (AID 651754; calls by dose curve; also: potency is read from the fitted curve at half-maximal effect; nearly all actives have a fitted effect of over 35% in size). Summed up:
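Read-out: dye fluorescence at 490 nm ex/535 nm em (monomers) and 540 nm ex/590 nm em (aggregates) in HepG2 cells. Compound exposure 1 hr at 37C, followed by 30 min dye loading.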

A short description of experiment [13]: qHTS assay for small molecule disruptors of the mitochondrial membrane potential - 5 hr assay (AID 651755; calls by dose curve; also: nearly all actives have a fitted effect of over 40% in size; also: potency is read from the fitted curve at half-maximal effect). Summed up:
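Read-out: ratiometric Mito-MPS fluorescence, green monomer (ex 490/em 535) vs red mitochondrial aggregate (ex 540/em 590). HepG2 cells treated 5 hr at 37C before 30 min dye loading.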

The nature of experiment [14]: qHTS assay to identify small molecules that stimulate interleukin-8 (IL-8) secretion (AID 651758; active = well fitted activation curve with a large enough effect in the signal ratio; the % refers to the signal ratio; also: 0% is about no effect). In short, it runs like this:
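Compounds are added to THP-1 cells (2000 per well) and left 16 hrs at 37 C. A labeled anti-IL-8 antibody pair is then added, and IL-8 secretion is measured by time-resolved FRET after 1-3 hrs at room temperature.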

Experiment [15] has as its target Nuclear receptor ROR-gamma (Homo sapiens) (UniProt P51449). The experiment can be described thus: qHTS assay for small molecule antagonists of the retinoid-related orphan receptor gamma (ROR-gamma) signaling pathway (AID 651802).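 Also: CHO cells with doxycycline-induced ROR-gamma expression; luciferase reporter luminescence driven by ROR response element; series mostly up to about 92 µM; % is scaled to controls: 0 for no effect and ±100 for the full control effect; nearly all actives have a fitted effect of over 60% in size.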 Summed up:
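Luciferase read-out: ONE-Glo luminescence after 30 min at room temperature, following 16hr doxycycline induction at 37C, 5% CO2 of CHO cells with TET-inducible ROR and RORE-LUC reporter; decreased luminescence = reduced reporter activity.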

Experiment [16] can be described thus: qHTS for small molecule inhibitors of Yes1 kinase: Counter Assay (AID 686950).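 Also: no kinase present so only ADP-Glo detection of a fixed ADP amount is tested; luminescence from ADP-Glo reporting ADP in a fixed ATP and ADP mixture; series mostly up to about 77 µM; 0% = DMSO wells with ATP plus ADP and -100% = ATP-only wells without ADP.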 Summed up:
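No kinase present; 0.08 mM ATP + 0.02 mM ADP in 50 mM Tris pH 7.5, 10 mM MgCl2, 150 mM NaCl, 1 mM DTT; 20 min compound preincubation, 60 min RT, ADP-Glo luminescence, normalized to ATP/ADP (max) and ATP-only (min).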

The target of experiment [17] is Hexokinase-4 (Homo sapiens) + Glucokinase regulatory protein (Homo sapiens) (UniProt P35557+Q14397). The experiment can be described thus: qHTS assay for inhibitors of recombinant human GCK-GKRP interaction: Diaphorase-coupled assay (AID 743205). Summed up:
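Signal derives from resorufin generated by diaphorase, linked to GCK turnover of glucose (5 mM) and ATP (0.4 mM). Enzyme complex was added after a 20-minute compound preincubation and monitored for 30 minutes.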

Experiment [18] deals with Tumor necrosis factor (Homo sapiens) (UniProt P01375). As to the kind of experiment: qHTS assay to identify small molecules that stimulate Tumor Necrosis Factor-alpha (TNF-alpha) secretion (AID 651757; active = well fitted curve in the direction sought with a large enough effect in the signal ratio; the % refers to the signal ratio; also: 0% is about no effect). Summed up: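 THP-1 cells, 3000/well; compound 17 hrs, 37 C; add cryptate/XL665 anti-TNF-alpha antibody pair; 3 hr RT; TR-FRET (HTRF) read of secreted TNF-alpha. Quantitative HTS format.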
Tumor necrosis factor (Homo sapiens), sequence (P01375 whole entry, looked up): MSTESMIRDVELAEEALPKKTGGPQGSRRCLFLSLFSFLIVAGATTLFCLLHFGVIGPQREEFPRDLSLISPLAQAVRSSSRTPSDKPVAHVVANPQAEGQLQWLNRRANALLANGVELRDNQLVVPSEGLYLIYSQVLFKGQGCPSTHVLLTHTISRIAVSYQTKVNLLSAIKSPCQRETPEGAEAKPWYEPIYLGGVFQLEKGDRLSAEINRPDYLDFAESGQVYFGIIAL

The nature of experiment [19]: qHTS assay for small molecule antagonists of the retinoid-related orphan receptor gamma (ROR-gamma) signaling pathway - cell viability counter screen (AID 720652; active = well fitted curve in the direction sought with a large enough effect in the repeat runs; an effect the other way counts as inactive or inconclusive;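 also: CHO reporter cells with doxycycline-induced ROR-gamma expression; series mostly up to about 92 µM; compound exposure lasted 16 hr before ATP read; % is scaled to controls: 0 for no effect and ±100 for the full control effect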). Summed up:
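CHO RORE-LUC/TET-ROR line, 1,000 cells/well, 37 C 5% CO2 5 hr; cpd or DMSO + doxycycline induction, 16 hr. CellTiter-Glo, 30 min RT, luminescence = ATP content.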

Experiment [20] has as its target Tyrosine-protein kinase Yes (Homo sapiens) (UniProt P07947). As to the kind of experiment: qHTS for small molecule inhibitors of Yes1 kinase: Primary Screen (AID 686947).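 Also: plate controls were DMSO with enzyme for no effect and no-enzyme DMSO wells for full effect; nearly all actives have a fitted effect of over 60% in size.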 In short, it runs like this:
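In this qHTS format, inhibition is expressed relative to DMSO controls with enzyme (maximum) and without enzyme (minimum). The 60 min room-temperature reaction uses 0.1 mM ATP, with ADP detected by luminescence.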

From PubChem BioAssay (NCATS) come the findings set out here.

Where “and” joins values, the source holds several entries; their conditions need not be identical. Equal values may be shown once. A number with no mark means an inactive call. Inconclusive results are not listed. Calls of active or inactive are those of the source. Unless noted, calls follow the shape of the dose curve; as a rule, active = well fitted curve in the direction sought with a large enough effect; inconclusive = small, poorly fitted or top-dose-only effect, or another doubt; inactive = no such curve, though single readings can be large; an effect the other way counts as inactive or inconclusive.

Peroxisome proliferator-activated receptor alpha (Homo sapiens), sequence (Q07869 whole entry, looked up, the tested form may be a part): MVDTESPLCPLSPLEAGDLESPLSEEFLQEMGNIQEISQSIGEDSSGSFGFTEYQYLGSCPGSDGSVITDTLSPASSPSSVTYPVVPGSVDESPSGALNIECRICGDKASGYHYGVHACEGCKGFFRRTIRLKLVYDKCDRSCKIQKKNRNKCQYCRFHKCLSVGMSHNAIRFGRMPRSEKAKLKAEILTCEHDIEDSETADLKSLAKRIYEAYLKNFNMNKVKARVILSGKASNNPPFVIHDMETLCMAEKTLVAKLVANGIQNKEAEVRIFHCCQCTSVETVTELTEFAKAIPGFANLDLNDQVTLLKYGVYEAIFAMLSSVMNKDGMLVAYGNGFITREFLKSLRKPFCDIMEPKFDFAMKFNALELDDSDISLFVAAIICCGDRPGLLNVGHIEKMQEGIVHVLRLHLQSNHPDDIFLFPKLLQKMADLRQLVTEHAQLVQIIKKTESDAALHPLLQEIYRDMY
Arylsulfatase A (Homo sapiens), sequence (P15289 whole entry, looked up): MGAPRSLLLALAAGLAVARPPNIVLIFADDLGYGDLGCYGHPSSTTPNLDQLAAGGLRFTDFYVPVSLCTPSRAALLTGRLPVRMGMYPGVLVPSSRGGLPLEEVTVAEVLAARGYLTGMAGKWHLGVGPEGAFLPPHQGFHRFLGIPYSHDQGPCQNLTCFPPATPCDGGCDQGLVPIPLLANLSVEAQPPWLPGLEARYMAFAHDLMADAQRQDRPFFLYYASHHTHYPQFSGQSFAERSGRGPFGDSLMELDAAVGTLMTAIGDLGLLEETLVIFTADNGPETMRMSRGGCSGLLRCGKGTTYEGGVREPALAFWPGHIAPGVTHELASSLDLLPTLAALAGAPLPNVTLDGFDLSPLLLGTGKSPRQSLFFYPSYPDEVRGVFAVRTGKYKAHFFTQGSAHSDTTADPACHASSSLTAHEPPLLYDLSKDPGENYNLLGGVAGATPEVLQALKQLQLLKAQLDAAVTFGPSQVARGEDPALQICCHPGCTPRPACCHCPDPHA
Hexokinase-4 (Homo sapiens) + Glucokinase regulatory protein (Homo sapiens), sequence (P35557 whole entry, looked up): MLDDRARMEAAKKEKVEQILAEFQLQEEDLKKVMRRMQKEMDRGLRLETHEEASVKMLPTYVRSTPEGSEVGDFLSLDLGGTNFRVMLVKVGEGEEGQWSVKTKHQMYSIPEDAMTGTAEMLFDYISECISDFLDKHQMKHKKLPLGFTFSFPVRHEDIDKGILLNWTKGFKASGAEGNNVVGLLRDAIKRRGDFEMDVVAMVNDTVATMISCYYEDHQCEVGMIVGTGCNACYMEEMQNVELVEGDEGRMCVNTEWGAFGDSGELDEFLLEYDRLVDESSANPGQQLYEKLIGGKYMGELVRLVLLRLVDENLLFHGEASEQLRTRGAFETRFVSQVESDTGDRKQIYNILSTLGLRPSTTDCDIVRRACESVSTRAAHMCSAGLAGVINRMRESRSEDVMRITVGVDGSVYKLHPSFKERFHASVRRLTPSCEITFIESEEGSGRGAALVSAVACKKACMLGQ
Hexokinase-4 (Homo sapiens) + Glucokinase regulatory protein (Homo sapiens), sequence (Q14397 whole entry, looked up): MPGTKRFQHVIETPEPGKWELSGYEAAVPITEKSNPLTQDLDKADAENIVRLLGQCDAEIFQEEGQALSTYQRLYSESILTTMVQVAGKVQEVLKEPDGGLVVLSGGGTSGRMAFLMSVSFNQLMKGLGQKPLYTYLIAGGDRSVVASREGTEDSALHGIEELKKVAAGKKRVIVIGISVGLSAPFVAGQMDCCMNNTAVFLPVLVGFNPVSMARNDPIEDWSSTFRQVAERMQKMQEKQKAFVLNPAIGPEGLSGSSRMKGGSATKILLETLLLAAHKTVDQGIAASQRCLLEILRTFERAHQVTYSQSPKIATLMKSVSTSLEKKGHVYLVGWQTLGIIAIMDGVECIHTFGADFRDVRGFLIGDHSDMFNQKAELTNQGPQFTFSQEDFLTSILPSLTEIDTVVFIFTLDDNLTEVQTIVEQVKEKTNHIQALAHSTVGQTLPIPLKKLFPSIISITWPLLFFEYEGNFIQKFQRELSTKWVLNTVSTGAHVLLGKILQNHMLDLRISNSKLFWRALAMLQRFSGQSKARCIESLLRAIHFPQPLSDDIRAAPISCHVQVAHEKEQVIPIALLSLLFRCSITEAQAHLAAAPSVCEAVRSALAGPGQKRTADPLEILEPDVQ
Tyrosine-protein kinase Yes (Homo sapiens), sequence (P07947 whole entry, looked up): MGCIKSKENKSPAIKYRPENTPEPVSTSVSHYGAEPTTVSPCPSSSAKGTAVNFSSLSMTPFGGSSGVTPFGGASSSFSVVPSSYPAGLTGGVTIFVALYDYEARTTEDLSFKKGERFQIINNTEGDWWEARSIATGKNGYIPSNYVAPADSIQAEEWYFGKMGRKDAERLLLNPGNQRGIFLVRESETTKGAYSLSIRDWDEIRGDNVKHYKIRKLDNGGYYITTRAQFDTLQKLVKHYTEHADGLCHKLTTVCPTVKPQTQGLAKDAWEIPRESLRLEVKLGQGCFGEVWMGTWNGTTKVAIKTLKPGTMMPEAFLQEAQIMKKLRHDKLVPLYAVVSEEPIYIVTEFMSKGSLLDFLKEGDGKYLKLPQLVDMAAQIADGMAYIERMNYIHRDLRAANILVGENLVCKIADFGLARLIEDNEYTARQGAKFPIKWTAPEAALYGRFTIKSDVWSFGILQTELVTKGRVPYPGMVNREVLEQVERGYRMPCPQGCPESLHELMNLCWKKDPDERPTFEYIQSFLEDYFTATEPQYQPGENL
Nuclear receptor ROR-gamma (Homo sapiens), sequence (P51449 whole entry, looked up): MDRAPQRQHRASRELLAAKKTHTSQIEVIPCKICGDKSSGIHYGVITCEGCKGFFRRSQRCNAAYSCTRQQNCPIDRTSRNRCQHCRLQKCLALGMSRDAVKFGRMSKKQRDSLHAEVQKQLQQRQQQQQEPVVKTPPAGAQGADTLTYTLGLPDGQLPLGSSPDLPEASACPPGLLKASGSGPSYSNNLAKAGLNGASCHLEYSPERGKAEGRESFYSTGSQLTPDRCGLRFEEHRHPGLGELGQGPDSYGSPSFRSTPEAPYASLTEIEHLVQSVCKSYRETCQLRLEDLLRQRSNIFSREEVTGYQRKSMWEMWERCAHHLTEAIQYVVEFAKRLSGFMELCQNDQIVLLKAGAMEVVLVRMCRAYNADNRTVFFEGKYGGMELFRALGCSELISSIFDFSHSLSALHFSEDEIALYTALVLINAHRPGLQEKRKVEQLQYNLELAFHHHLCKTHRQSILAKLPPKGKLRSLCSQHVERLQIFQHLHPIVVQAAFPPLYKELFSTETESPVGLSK

As for `CC(C)Cc1ccc(C(C)C(=O)O)cc1` (centres undefined), the Potency entry in experiment [1], in experiment [6] and in [9] was “inactive” throughout. Besides, the activation in [2] was -2.52%; in experiment [3], -1.23%; in experiment [4], -1.21%. For the same molecule, the max response was -0.128% in [5] and 3.8% in experiment [11]. The result in experiment [7], in [8] and in experiment [10] was inactive.
For the molecule `O=c1c(-c2ccc(O)cc2)coc2cc(O)cc(O)c12`, the Potency in experiment [1] is 9.69 µM (active) and 13.3 µM (active); in experiment [12] it was 5.96 µM (active); in experiment [13] it was 7.5 µM (active); in [4], 12.6 µM (active); in experiment [9], 8.2 µM (active). Besides, the activation in [2] was 12.7% and 14.1%; in experiment [3] it was 3.3% and 4.88%. The molecule was classed as inactive in experiment [14], in [16] and in [7]. Further, the max response in [5] is -1.44% and -0.484%; in experiment [11], 0.177% and -1.16%. Also, the Potency result in experiment [15], in experiment [6] and in experiment [17] was “inactive” throughout.
As for `Cn1c(=O)c2[nH]cnc2n(C)c1=O`, the Potency result in experiment [1], in [9] and in [19] was “inactive” in each case. The figures for the activation in experiment [2], in [3] and in experiment [4] were 0.514%, 0.41% and 3.65%, respectively. For the same molecule, the molecule was called inactive in [18], in experiment [7], in experiment [8] and in [10]. The max response in experiment [5] is -1.61%; in experiment [11], 0.323%.
Turning to `N[C@@H](Cc1c[nH]c2ccc(O)cc12)C(=O)O`, the activation in [3] is 0.166%. The Potency entry in [13], in experiment [6], in experiment [9] and in [17] was “inactive” each time. For the same molecule, the max response in experiment [5] is -1.51%; in experiment [11], -3.27%. For the same molecule, the molecule was classed as inactive in [7], in experiment [8] and in experiment [10].
Regarding `COc1ccc2c(c1)c(CC(=O)O)c(C)n2C(=O)c1ccc(Cl)cc1`, the activation in experiment [2] is -7.78% and -10.3%; in [4], 0.534% and -1.07%. Moreover, the molecule was called inactive in experiment [18], in experiment [7] and in experiment [10]. In addition, the max response in experiment [5] was 11.2% and 10.8%; in experiment [11], 1.73% and -1.81%. In addition, the Potency entry in experiment [6], in experiment [9] and in [19] was “inactive” each time.
With `COc1ccc(CCN(C)CCCC(C#N)(c2ccc(OC)c(OC)c2)C(C)C)cc1OC` (centres undefined), in [2], the activation was -2.6%. Besides, the result in experiment [18], in experiment [16], in experiment [8] and in [10] was inactive. Moreover, the Potency result in [20], in experiment [6], in experiment [9], in experiment [19] and in experiment [17] was “inactive” throughout. Also, in [11], the max response is -18%.
